Screening data from PubChem BioAssay.
Hits are enriched below; roughly 3.3% of the tested compounds scored in any of these assays.
SARS PLP yeast = blocks SARS-CoV papain-like protease in a yeast assay | S. cerevisiae expressing SARS-CoV PLpro, growth rescue | Potency, µM (titrated, usually from 32.9 µM), for the others: at the top dose activity, positive = growth rescue, most hits filed as activators | hit rate 0.19% among 330,000; calls by dose curve; note: 0% is about no effect; nearly all actives have a fitted effect of over 55% in size
AmpC inh no detg = blocks E. coli AmpC beta-lactamase in detergent-free assay; P00811; AmpC nitrocefin hydrolysis, absorbance 480 nm, 0.0001% Triton; Potency, µM (titrated, usually from 57.1 µM), inactives show top-dose activity change, negative = inhibition, usual class: inhibitors; hit rate 0.52% among 330,000; AID 485341;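 note: plate controls were no compound for no effect and no enzyme for full effect; nearly all actives have a fitted effect of over 20% in size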
Target sequence (P00811 whole entry, looked up): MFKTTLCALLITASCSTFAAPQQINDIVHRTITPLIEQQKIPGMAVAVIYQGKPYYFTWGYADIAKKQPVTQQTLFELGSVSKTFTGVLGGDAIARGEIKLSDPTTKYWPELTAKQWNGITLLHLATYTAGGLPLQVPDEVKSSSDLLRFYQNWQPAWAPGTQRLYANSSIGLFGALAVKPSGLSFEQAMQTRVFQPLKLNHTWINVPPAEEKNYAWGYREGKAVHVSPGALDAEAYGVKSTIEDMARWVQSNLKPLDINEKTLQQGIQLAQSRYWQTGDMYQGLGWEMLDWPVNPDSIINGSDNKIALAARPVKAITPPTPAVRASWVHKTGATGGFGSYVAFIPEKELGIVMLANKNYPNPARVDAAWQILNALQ
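20 mM phosphate pH 7.0 + 0.01% (detergent screen) or 0.0001% Triton X-100; 5.3 nM AmpC reagent; cpd preinc 15 min RT; nitrocefin (800 uM stock) to start; A480 q20 s × 4 min; Activity was normalised to no-enzyme and no-compound control wells.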
AmpC inh detg = blocks E. coli AmpC beta-lactamase in detergent assay; AmpC hydrolysis of nitrocefin, absorbance 480 nm, 0.01% Triton; Potency, µM (doses to about 114 µM), without a hit: at the top dose activity change, negative = inhibition, usual class: inhibitors; hit rate 0.041% among 370,000;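 note: 0% = no-compound wells and -100% = no-enzyme wells; nearly all actives have a fitted effect of over 25% in size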
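AmpC (5.3 nM in the dispensed reagent) in 20 mM phosphate pH 7.0 with 0.01% (detergent screen) or 0.0001% Triton X-100 was preincubated with compounds for 15 min at room temperature. Nitrocefin was then added from an 800 uM solution, and hydrolysis was followed at 480 nm.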
TbPYK inhibitor = blocks Trypanosoma brucei pyruvate kinase | Q57TT1 | TbPYK enzyme, Kinase-Glo Plus ATP luminescence, 45 min | Potency, µM (top dose mostly 76.8 µM), for the others: top-dose activity, negative = inhibition, usual class: inhibitors | hit rate 0.12% among 410,000 | AID 624173; note: % is set by controls: 0 for no effect and ±100 for the full control effect; nearly all actives have a fitted effect of over 50% in size
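Assay buffer: 50 mM TEA pH 7.2, 100 mM KCl, 10 mM MgCl2, 0.05% BSA, 0.01% Tween-20. Pyruvate kinase from T. brucei plus substrate met compound, then ADP (130 uM final). Luminescence was read post 45 min RT.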
RE007 growth inh = less growth of the S. pombe RE007 Vpr strain; Potency, µM (doses to about 92.2 µM), inactives show top-dose activity change, negative = less growth, most hits filed as inhibitors; hit rate 0.21% among 360,000; S. pombe RE007 Vpr strain, BacTiter-Glo ATP luminescence, 24 h; AID 651644; active = well fitted falling curve with a large enough effect; inconclusive = small, poorly fitted or top-dose-only effect; inactive = no such curve, though single readings can be large or run the other way; note: % is set by controls: 0 for no effect and ±100 for the full control effect; nearly all actives have a fitted effect of over 50% in size
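Fission yeast strain RE007, carrying one chromosomally integrated HIV-1 vpr copy, was seeded at OD 0.01 in PMG+AL medium with 23 nL pinned compound. After 24 h at 30 °C and 99% humidity, viability was read by BacTiter-Glo luminescence.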
Sm TGR inh = S. mansoni TGR enzyme inhibition. Q962Y6. purified TGR, DTNB reduction, TNB absorbance 405 nm. Potency, µM (highest dose often 114 µM), inactives show at the highest dose activity change, negative = inhibition, hits mostly inhibitors. hit rate 3% among 360,000; note: % is set by controls: 0 for no effect and ±100 for the full control effect; nearly all actives have a fitted effect of over 60% in size
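TGR 20 nM + NADPH 100 uM (dispensed conc.), cpd preinc 15 min RT; start with NADPH (500 uM addition) then DTNB (15 mM addition). Kinetic TNB absorbance, 405 nm filter. Four-parameter Hill fit across titration.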
* = called active by the depositor; u = inconclusive; x = no result given; [ ] = remark or other dose. Unless noted, calls come from the whole dose curve; as a rule, active = well fitted curve in the direction sought with a large enough effect; inconclusive = small, poorly fitted or top-dose-only effect, or another doubt; inactive = no such curve, though single readings can be large; an effect the other way counts as inactive or inconclusive. Potency is the fitted concentration of half-maximal effect.

SMILES	SARS PLP yeast	AmpC inh no detg	AmpC inh detg	TbPYK inhibitor	RE007 growth inh	Sm TGR inh
O=[N+]([O-])c1cc(CN2CCOCC2)c2cccnc2c1O	0%	-22%	u	-7%	8%	35µM*
CCCc1cc(=O)[nH]c(Nc2cc(C)ccc2OC)n1	x	x	0%	0%	x	2%
COc1ccc(Cl)cc1-n1cc(-c2ccccc2)nc1SCC(=O)Nc1ccc(C)cc1	x	x	11%	3%	x	6%
NCCCNCCCCNC(=O)C(O)NC(=O)CCCCCCN=C(N)N (stereo not drawn)	x	x	x	0%	x	x
CN1CCc2c(sc3c2C(=O)NC(c2ccc(C(C)(C)C)cc2)N3)C1 (stereo not drawn)	x	x	0%	-11%	x	-21%
CCC(Sc1nncn2c1cc1occc12)C(=O)Nc1ccc(C)c(Cl)c1 (stereo not drawn)	x	x	-10%	-3%	x	-9%
Cc1ccccc1NC(=O)Cn1cc(S(=O)(=O)c2ccccc2)c(=O)c2ccccc21	x	x	-2%	1%	x	-2%
O=C(/C=C/c1cccc([N+](=O)[O-])c1)NC(=S)Nc1cccc(NC(=O)c2ccccc2Cl)c1	-1%	-55%	-20%	-5%	13%	8%
O=C(CSc1nnc(-c2cccnc2)n1Cc1ccco1)c1ccc(Br)cc1	-2%	43%	u	x	23%[3.69 µM]	u
O=C(O)CCc1ccc(-c2ccccc2)o1	-33%	-24%	u	-24%	u	1.4µM*
O=C(Nc1cccc(-c2nc3ccccc3o2)c1)c1ccc(-c2ccc(Br)cc2)o1	x	x	6%	3%	x	40µM*
CCc1nnc(NS(=O)(=O)c2ccc(NC(=S)NC(=O)c3ccc(OC)cc3)cc2)s1	14%	-22%	-15%	-5%	-5%	40µM*
Cc1ccc(-c2nc(CS(=O)(=O)CC(=O)NC3CC3)c(C)o2)cc1	2%	30%	4%	-5%	-5%	32µM*
O=C1NC(=O)C2C3C=CC(C3)C12 (stereo not drawn)	x	x	x	-7%	x	x
COC(=O)c1cccc(NC(=S)Nc2cccc(Cl)c2Cl)c1	1%	-23%	7%	-4%	-4%	45µM*
CCOc1ccccc1NC(=O)Nc1ccc2nc(N3CCN(C)CC3)cc(C)c2c1	x	x	22%	-2%	x	2%
COc1ccc(OC)c(C2CC(=O)N3CN(c4ccccc4F)CSC3=C2C#N)c1 (stereo not drawn)	12%	-44%	-4%	u	-11%	16µM*
CCC(=O)Oc1ccc2c(c1)O/C(=C\c1ccco1)C2=O	-2%	-28%	3%	-3%	u	11µM*
Cc1ccc(CNC(=O)CSc2c3c(nc4cc(Cl)ccc24)CCCC3)o1	-18%	-19%	-10%	-25%	-29%	8.9µM*
CC(Sc1ncc(S(=O)(=O)c2ccc(C(C)C)cc2)c(N)n1)C(=O)Nc1ccccc1 (stereo not drawn)	x	x	0%	-4%	x	u
CCCN1CCN(CCCNC(=O)c2cc3c(=O)n(C)c4ccccc4c3n2C)CC1	-2%	6%	u	-1%	-13%	-6%
NS(=O)(=O)c1ccc(CCNC(=O)c2ccccc2OCc2ccc(F)cc2)cc1	1%	11µM*	u	4%	5%	5%
Nc1nonc1C(=O)N/N=C/c1ccc([N+](=O)[O-])o1	-4%	-21%	7%	-1%	-23%	20µM*
O=C(NCCCN1CCOCC1)c1cc(-c2ccco2)nc2ccccc12	7%	-6%	x	-5%	-1%	x
COc1ccc(C(=O)NC(=S)NCc2ccccc2)cc1	27%	-29%	-10%	6%	-19%	5µM*
SMILES	SARS PLP yeast	AmpC inh no detg	AmpC inh detg	TbPYK inhibitor	RE007 growth inh	Sm TGR inh
O=C(N/N=C/c1c[nH]c2ccccc12)c1ccc(Br)cc1	-8%	20µM*	-11%	2%	-21%	-4%
Cc1ccc(N2CN(S(=O)(=O)c3cccc([N+](=O)[O-])c3)c3nc4ccccc4nc32)cc1	4%	1%	3%	-2%	22%	45µM*
CCNc1ccc(Br)cc(C(=O)/C=C/c2ccc(Cl)cc2)c1=O	-32%	-53%	-8%	-8%	u	10µM*
Cc1cc(NC(=S)Nc2cccnc2)ccc1Br	-4%	-29%	4%	2%	-3%	18µM*
COc1ccccc1C(=O)Nc1ncc2c(n1)CC(c1ccco1)CC2=O (stereo not drawn)	8%	-12%	u	-19%	6%	20µM*
CC(C)CN1CCC(=O)N([C@H](CSc2ccc(Br)cc2)c2ccccc2)CC1	-1%	80%	-1%	-4%	9%	2.8µM*
CCc1ccc(NC(=O)C2CCN(S(=O)(=O)c3c(C)noc3/C=C\c3ccc(OC)cc3)CC2)cc1	x	x	3%	1%	x	10%
COc1ccc(NC(=O)Cn2nnc(-c3ccccc3N)n2)cc1OC	0%	-4%	-8%	-7%	0%	0%
COC(=O)C1=C(c2ccccc2)c2ccccc2S(=O)(=O)N1CC(=O)Nc1ccc(OC)cc1OC	x	x	14%	8%	x	1%
O=C(c1cccs1)N1N=C(c2ccccc2)CC1c1ccccc1O (stereo not drawn)	0%	16µM*	8%	-6%	2%	8%
COc1cc(-c2nc(-c3ccccc3)c(-c3ccc(Br)cc3)[nH]2)cc(OC)c1O	x	x	9%	-1%	x	-30%
CCOC(=O)c1ccc(N2C(=O)c3n[nH]c(-c4ccco4)c3C2c2ccccc2OC)cc1 (stereo not drawn)	x	x	1%	-2%	x	-3%
CCOc1ccc(/C=N/O)cc1	-4%	-12%	-3%	0%	-7%	0%
COc1ccc2[nH]c(=O)c(CN(Cc3nnnn3Cc3ccco3)C3CCCCC3)cc2c1	22%	-4%	-7%	-21%	15%	56µM*
COC(=O)CCSc1cc(NCCOC(C)=O)c([N+](=O)[O-])c2nonc12	0%	-4%	-7%	29%	-2%	-8%
COc1ccc(OC)c(NC(=O)COCc2cc(-c3ccco3)on2)c1	x	x	0%	7%[15.4 µM]	x	-2%
COc1ccc(Cn2c(=O)c3oc4ccccc4c3n(Cc3cccc(C)c3)c2=O)cc1	x	x	-8%	1%	x	1%
O=C1CC(N2CCN(S(=O)(=O)c3ccccc3)CC2)C(=O)N1c1ccccc1 (stereo not drawn)	-2%	2%	0%	1%	0%	50µM*
O=C(COC(=O)c1cc(-c2ccco2)nc2ccccc12)NCc1ccc2c(c1)OCO2	15%	-52%	u	-6%	5%	8.9µM*
